Test results published in PubChem BioAssay (NCATS).
Results filed as inconclusive are left out. The source made the active and inactive calls. Calls follow the shape of the dose curve; as a rule, active = well fitted activation curve with a large enough effect in the main read-out, with a control signal flat (not every such curve was filed as active); inconclusive = small, poorly fitted or top-dose-only effect, or effect the other way, or a change in a side signal; inactive = flat fitted curve, though single readings scatter.

Target: 3',5'-cyclic-AMP phosphodiesterase 4B (Homo sapiens) (UniProt Q07343)
Sequence (Q07343 whole entry, looked up): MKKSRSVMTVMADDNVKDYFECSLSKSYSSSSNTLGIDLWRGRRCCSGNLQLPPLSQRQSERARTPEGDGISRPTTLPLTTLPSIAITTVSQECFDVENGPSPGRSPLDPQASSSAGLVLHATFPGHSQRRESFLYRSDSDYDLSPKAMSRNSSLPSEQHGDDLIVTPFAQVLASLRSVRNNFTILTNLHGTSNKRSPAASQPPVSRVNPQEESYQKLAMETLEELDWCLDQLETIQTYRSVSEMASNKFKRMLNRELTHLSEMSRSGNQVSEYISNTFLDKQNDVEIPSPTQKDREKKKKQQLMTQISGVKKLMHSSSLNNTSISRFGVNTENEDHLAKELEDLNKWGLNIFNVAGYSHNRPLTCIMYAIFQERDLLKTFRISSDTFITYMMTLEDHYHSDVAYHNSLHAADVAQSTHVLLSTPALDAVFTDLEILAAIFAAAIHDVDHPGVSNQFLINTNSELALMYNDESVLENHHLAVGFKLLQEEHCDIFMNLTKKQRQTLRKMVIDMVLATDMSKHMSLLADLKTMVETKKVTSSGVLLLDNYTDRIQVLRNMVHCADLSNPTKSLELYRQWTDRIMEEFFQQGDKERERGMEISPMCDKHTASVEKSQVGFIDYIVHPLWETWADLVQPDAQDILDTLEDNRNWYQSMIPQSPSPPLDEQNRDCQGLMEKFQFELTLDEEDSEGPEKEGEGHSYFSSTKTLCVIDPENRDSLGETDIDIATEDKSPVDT
Test: qHTS Assay for Inhibitors of PDE-IV (AID 607); also: % of control where 0% means no effect
Conditions: HEK293 ACTOne CNG channel cells, membrane potential fluorescence; series mostly up to 22.9 µM; activation (PDE inhibition): at the top concentration
Text: NIH Chemical Genomics Center [NCGC]
NIH Molecular Libraries Screening Centers Network [MLSCN]
The cyclic nucleotide phosphodiesterases (PDEs) are proteins that catalyze hydrolysis of 3', 5'-cyclic nucleotides, such as cyclic adenosine monophosphate (cAMP) and cyclic guanosine monophosphate (cGMP), to their corresponding 5'-nucleotide monophosphates. These enzymes play an important role in controlling cellular concentrations of cyclic nucleotides and have a central role in a variety of intracellular signaling events. cAMP PDEs are emerging as a promising class of drug targets in asthma and cardiovascular disease therapeutic areas.
There are no commercially available cell-based screening assays for PDE inhibitors: currently biochemical assays are done using pure substrates (cAMP or cGMP) and purified recombinant PDE enzymes. As with other biochemical screens on intracellular targets, false positives and false negatives may result from issues involving cell membrane permeability, cellular metabolism, and the like.
Here we report the development of a cell-based screening assay for cAMP phosphodiesterase (PDE) inhibitors. The assay is based on the BD ACTOne# technology (BD Biosciences) which utilizes a modified cyclic nucleotide-gated channel (CNG) to monitor intracellular cAMP changes in live cells. The CNG channel is localized on the plasma membrane, and opens when the intracellular cAMP level increases, resulting in ion flux and cell membrane depolarization. The influx of cations through the CNG channel can be quantified using membrane potential (MP) dyes. We modified the BD ACTOne technology to allow the detection of PDE inhibitors, and performed an inhibitor screen for PDE-IV, which is expressed endogenously in HEK293 cells. We optimized this assay in homogeneous 1536-well plate assay format for high throughput screening.
NCGC Assay Protocol Summary:
The medium contained 10% FBS (Invitrogen), 2 mM L-glutamine, and 250 ug/ml G418 (Cellgro) and 1 ug/ml puromycin (Clontech). ACTOneTM parental cells (BD Biosciences) were maintained in the same medium without puromycin.
The activity of the CNG channel was measured by BD ACTOneTM membrane potential dye kit (BD Biosciences). Forskolin, a positive control for cAMP activation and RO 20-1724, a PDE inhibitor, were both purchased from Sigma and solublized in DMSO.
Sequence,Parameter,Value,Description
1,Reagent,3 uL,1000 cells/well 1536 TC treated Black plate
3,Compound,0.5 uL,Kalypsys dispense RO 20-1724 100 uM final [A]
4,Reagent,3 uL,BD membrane potential dye
6,Compound,23 nL,Final concentration was 0.7nM to 22.9uM
8,Detector,EX 535 / EM 590 [B],Envision
Footnotes: [A] The stock 2 mM RO 20-1724 PDE inhibitor was made in 10 % DMSO. Parental cell line received 10 uM forskolin + 100 uM RO. [B] Envsion settings: Bottom Excitation 535/20 nm top emission 590/20, gain of 150 and 5 flashes per well.
Keywords: PDE, PDE-IV, cytotoxicity, flourescence, MLSMR, MLSCN, NIH Roadmap, qHTS, NCGC

Activation (PDE inhibition), inactive:
CCN(CC)CCOC(=O)[C@@H](Cc1cccc2ccccc12)C[C@@H]1CCCO1 26.6%
O=C(NC[C@@H](O)CO)c1c(I)c(C(=O)NC[C@@H](O)CO)c(I)c(N(CCO)C(=O)CO)c1I -13.4%
NCc1ccccc1CC(=O)N[C@@H]1C(=O)N2C(C(=O)O)=C(CSc3nnnn3CC(=O)O)CS[C@@H]12 4.58%
O=C(O)[C@@H](O)[C@@H](O)[C@@H](O[C@H]1O[C@@H](CO)[C@@H](O)[C@@H](O)[C@@H]1O)[C@@H](O)CO -11.6%
C=C1CC23C[C@H]4[C@@H]5[C@@]6(C)C[C@H](OC(=O)c7ccccc7)[C@@H](OC(C)=O)[C@]57[C@@H]2[C@@H](OC(C)=O)[C@H]1[C@@H](O)[C@H]3[C@H]7N4C6 3.35%
COc1cc(N)c(Cl)cc1C(=O)N[C@H]1CCN(CCCOc2ccc(F)cc2)C[C@H]1OC 4.08%
C[C@H](N[C@@H](C)COc1ccccc1)[C@H](O)c1ccc(O)cc1 16.6%
CC[C@@H]1OC(=O)[C@H](C)[C@H](O[C@@H]2C[C@](C)(OC)[C@H](O)[C@H](C)O2)[C@H](C)[C@H](O[C@@H]2O[C@@H](C)C[C@@H](N(C)C)[C@@H]2O)[C@](C)(O)C[C@H](C)[C@@H]2N[C@H](COCCOC)O[C@H]([C@@H]2C)[C@]1(C)O -11.3%
C[C@@H]1C(=O)O[C@@H]2C[C@]34[C@H]5C[C@@H](C(C)(C)C)[C@@]36[C@@H](OC(=O)[C@@H]6O)O[C@@]4(C(=O)O5)[C@@]12O -3.48%
NC[C@@H]1O[C@@H](O[C@H]2[C@H](O)[C@H](O[C@@H]3O[C@H](CO)[C@@H](O)[C@H](N)[C@@H]3O)[C@@H](N)C[C@H]2N)[C@H](N)C[C@@H]1O -1.29%
CC(=O)[C@H]1CC[C@@H]2[C@H]3CC=C4C[C@@H](O)CC[C@]4(C)[C@H]3CC[C@]12C -5.77%
CCC(=O)O[C@@]1(C(=O)SCF)[C@@H](C)C[C@H]2[C@@H]3C[C@@H](F)C4=CC(=O)C=C[C@@]4(C)[C@]3(F)[C@@H](O)C[C@]21C 26%
CC(=O)CC(=O)[C@@]1(O)CC[C@@H]2[C@@H]3C=C(C)C4=CC(=O)CC[C@@H]4[C@H]3CC[C@]21C 6.25%
CCCCC[C@H](O)/C=C\[C@@H]1[C@H](O)CC(=O)[C@@H]1CCCCCCC(=O)O 5.86%
COC(=O)Nc1nc2ccc(SC(C)C)cc2[nH]1 22.5%
OCCN1CCN(CCC=C2c3ccccc3Sc3ccc(Cl)cc32)CC1 25.5%
CC#C[C@@]1(O)CC[C@H]2[C@@H]3CCC4=CC(=O)CCC4=C3[C@H](c3ccc(N(C)C)cc3)C[C@]21C -12.3%
C[C@]1(OC(=O)/C=C\c2ccccc2)C[C@@H](O)[C@@]2(O)C=CO[C@@H](O[C@H]3O[C@@H](CO)[C@@H](O)[C@@H](O)[C@@H]3O)[C@H]21 -0.573%
c1ccc2c(c1)CCCc1cc(NCCN3CCOCC3)nnc1-2 -2.43%
NS(=O)(=O)c1cc2c(cc1Cl)N[C@@H](CC1CCCC1)NS2(=O)=O 8.19%
CC1(C)O[C@H]2C[C@@H]3[C@H]4CCC5=CC(=O)CC[C@@]5(C)[C@]4(F)[C@@H](O)C[C@@]3(C)[C@@]2(C(=O)CCl)O1 20.3%
C[C@H](CCC(=O)NCC(=O)O)[C@H]1CC[C@H]2[C@H]3[C@@H](C[C@@H](O)[C@]12C)[C@]1(C)CC[C@H](O)C[C@@H]1C[C@@H]3O 1.78%
COc1cc2ccc(=O)oc2c(O)c1O 8.84%
COc1ccccc1OC[C@H](O)CO -11.7%
C[C@H](Oc1ccccc1)C(=O)N[C@@H]1C(=O)N2[C@@H]1SC(C)(C)[C@@H]2C(=O)O -0.73%
COc1cc2nc(N3CCN(C(=O)[C@@H]4COc5ccccc5O4)CC3)nc(N)c2cc1OC 10.6%
CC1=C(C(=O)O)N2C(=O)[C@@H](NC(=O)[C@@H](N)c3ccc(O)cc3)[C@@H]2SC1 9.98%
CCOC(=O)C1=C(C)NC(C)=C(C(=O)OC)[C@@H]1c1cccc([N+](=O)[O-])c1 10.1%
c1ccc2c(c1)CCC[C@@H]2C1=NCCN1 5.22%
CC(C)(CS)C(=O)N1CCC[C@H]1C(=O)O 8.91%
Cc1ncc([N+](=O)[O-])n1C[C@H](O)CCl 6.22%
Nc1ccn([C@@H]2CC[C@H](CO)O2)c(=O)n1 2.89%
C[C@@]12CC3CC(N)(C1)C[C@@](C)(C3)C2 33.2%
CCC(=O)O[C@@]1(C(=O)CCl)[C@@H](C)C[C@@H]2[C@H]3CCC4=CC(=O)C=C[C@@]4(C)[C@]3(F)[C@@H](O)C[C@@]21C -5.23%
COc1c(O[C@H]2O[C@@H](CO)[C@@H](O)[C@@H](O)[C@@H]2O)cc2c(c1OC)-c1ccc(SC)c(=O)cc1[C@H](NC(C)=O)CC2 4.56%
C=N[C@H](C(=O)N[C@@H]1C(=O)N2[C@@H]1SC(C)(C)[C@@H]2C(=O)O)c1ccccc1 -7.69%
C[C@H](O)Cn1cnc2c1c(=O)n(C)c(=O)n2C -1.85%
C=C1CC[C@H](O)C/C1=C/C=C1\CCC[C@]2(C)[C@H]1CC[C@H]2[C@@H](C)/C=C\[C@@H](C)C(C)C -2.81%
CC[C@]1(c2ccccc2)NC(=O)N(C)C1=O -14.1%

outcome, inactive:
COc1ccc([C@@H]2CC(=O)c3c(O)cc(O)cc3O2)cc1O
